A selection: hits, their analogues and other compounds. The true share with any hit is near 1.9%.
BJeLR viability – BJeLR cell viability loss; BJeLR (HRASV12) viability, CellTiter-Glo ATP luminescence, 48 h; inhibition, % (test concentration not listed); 300,000 tested, 0.17% active; in the data active = inhibition above about 50%
PrPC TRFRET – cell surface PrPC inhibition, primary TR-FRET screen; P04156; TR-FRET read-out; inhibition, % at 13.8 µM; 370,000 tested, 0.43% active; AID 720596; in the data active = inhibition above about 24%
PrP UTR inh – suppresses PrP 5' UTR mRNA reporter expression | inhibition, % (test concentration not listed) | cell-based PrP 5' UTR mRNA reporter, plate reader | 340,000 tested, 0.35% active | AID 488862; in the data active = inhibition above about 52%
PfHsp40 rescue – restores yeast growth despite PfHsp40 toxicity | S. cerevisiae expressing PfHsp40, growth rescue, ATP luminescence | growth rescue, % at 12.5 µM | 340,000 tested, 0.68% active; in the data active = growth rescue above about 28%, passing the limit was not always enough;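 note: yeast W303a lacking pdr1 and pdr3 grown in galactose medium; growth measured after three days at 30 °C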
RecA intein inh – blocks M. tuberculosis RecA intein splicing; inhibition, % (test concentration not listed); cell-free RecA intein splicing, fluorescence; 290,000 tested, 0.75% active; AID 2221; P9WHJ3; in the data active = inhibition above about 30%
Target sequence (P9WHJ3 whole entry, looked up): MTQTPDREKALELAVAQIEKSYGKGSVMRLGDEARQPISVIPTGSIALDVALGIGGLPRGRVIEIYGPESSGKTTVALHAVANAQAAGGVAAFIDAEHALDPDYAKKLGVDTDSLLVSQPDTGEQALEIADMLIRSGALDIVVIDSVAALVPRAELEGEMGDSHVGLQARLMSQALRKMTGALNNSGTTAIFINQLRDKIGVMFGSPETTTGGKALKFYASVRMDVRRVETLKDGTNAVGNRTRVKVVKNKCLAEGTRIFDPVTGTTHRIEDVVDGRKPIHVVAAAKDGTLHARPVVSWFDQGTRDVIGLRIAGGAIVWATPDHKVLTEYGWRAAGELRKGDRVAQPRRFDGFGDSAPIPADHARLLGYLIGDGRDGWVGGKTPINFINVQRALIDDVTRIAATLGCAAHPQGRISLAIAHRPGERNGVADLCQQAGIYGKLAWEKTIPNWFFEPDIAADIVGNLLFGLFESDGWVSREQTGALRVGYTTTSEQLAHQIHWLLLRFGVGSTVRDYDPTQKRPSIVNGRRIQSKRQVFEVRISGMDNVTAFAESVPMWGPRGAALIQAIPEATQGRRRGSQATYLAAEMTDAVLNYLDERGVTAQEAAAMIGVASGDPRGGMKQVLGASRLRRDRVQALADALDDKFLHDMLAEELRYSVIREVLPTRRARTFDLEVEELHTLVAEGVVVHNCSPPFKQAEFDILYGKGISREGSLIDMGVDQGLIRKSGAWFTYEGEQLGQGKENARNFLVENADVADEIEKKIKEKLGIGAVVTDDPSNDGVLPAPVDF
PriA SSB inh – blocks PriA binding to SSB C-terminal tail. AlphaScreen SSBct-PriA binding, biotinylated peptide. inhibition, % at 33 µM. 430,000 tested, 0.6% active. AID 1272365; in the data active = inhibition mostly above about 37%, no sharp cut-off; inactive = mostly below about 20%
GFP chromo cs – counter-screen GFP chromophore formation inhibition | shares compounds with RecA intein inh | cell-free GFP chromophore formation, fluorescence | EC50, µM | 2,100 tested, 83% active; call rule not given here
Each line names hits and unclear results; the compound was inactive in the other large screens (follow-up assays come after a bar, where shown).

Cc1[nH]nc2c1C(c1ccco1)C(C#N)=C(N)O2 (stereo unspecified)	RecA intein inh 57.8 | GFP chromo cs 26.4
COc1nn(C)cc1-c1nnc(SCC(=O)OCc2ccccc2)n1C	none (no result: BJeLR viability, PrPC TRFRET, PrP UTR inh, PfHsp40 rescue, RecA intein inh)
CCC(C)(C)C1CCc2[nH]nc(C(=O)NC3CCCC3)c2C1 (stereo unspecified)	none (no result: BJeLR viability, RecA intein inh)
CCN(CC)S(=O)(=O)c1ccc(NN=C(C#N)C#N)cc1	RecA intein inh 37.9 | GFP chromo cs 26.9
Cc1cccc(S(=O)(=O)Nc2ccc(F)cc2)c1	none (no result: BJeLR viability, PrPC TRFRET, PrP UTR inh, PfHsp40 rescue, RecA intein inh)
Cc1cc(C(=O)c2ccc(C(C)(C)C)cc2)c(NC(=O)CCl)s1	RecA intein inh 67 | GFP chromo cs 34
O=C(CCl)N1CCN(S(=O)(=O)c2ccc3ccccc3c2)CC1	RecA intein inh 76.0 | GFP chromo cs 28.5
CS(=O)(=O)N1CCC(C(=O)Nc2nc(-c3ccccn3)cs2)CC1	none (no result: BJeLR viability, PrPC TRFRET, PrP UTR inh, PfHsp40 rescue, RecA intein inh)
CC(C)(C)c1[nH]nc2c1C(c1ccco1)C(C#N)=C(N)O2 (stereo unspecified)	RecA intein inh 41.3 | GFP chromo cs 2.83
COC1(OC)C(/C=C/c2ccc(Cl)cc2)C(C#N)(C#N)C1(OC)OC (stereo unspecified)	RecA intein inh 73.2 (no result: PriA SSB inh) | GFP chromo cs inactive
Cc1ccc2c(c1)=N/C(=N\c1[nH]c(O)c3ccccc13)N=2	none (no result: BJeLR viability, PrP UTR inh, PfHsp40 rescue, RecA intein inh, PriA SSB inh)
N#Cc1ccc(-n2c(-c3ccccc3)nnc2-c2ccccc2)cc1C#N	RecA intein inh 50 | GFP chromo cs 17
Cc1nc(SCc2ccccc2F)[nH]c(=O)c1CC(=O)NCc1ccco1	none (no result: BJeLR viability, PrPC TRFRET, PrP UTR inh, PfHsp40 rescue, RecA intein inh)
CCc1ccc2nc(N(CCCN(C)C)C(=O)c3ccc(S(=O)(=O)N4CCCc5ccccc54)cc3)sc2c1	none
Cc1nn(-c2cccc(Cl)c2)c2c1C(c1ccncc1)C(C#N)=C(N)O2 (stereo unspecified)	RecA intein inh 57.1 | GFP chromo cs 23
c1coc(-c2nnc(-c3ccco3)nn2)c1	RecA intein inh 58.3 | GFP chromo cs 9.08
COc1ccc(C(=O)NC(NC(=O)c2ccc(OC)cc2)c2cccc(Oc3ccccc3)c2)cc1	none (no result: BJeLR viability, PrPC TRFRET, PrP UTR inh, PfHsp40 rescue, RecA intein inh)
Cc1ccc(S(=O)(=O)N=C(Nc2ccc3[nH]c(=O)[nH]c3c2)c2ccc(F)cc2)cc1	none (no result: BJeLR viability, PrPC TRFRET, PrP UTR inh, PfHsp40 rescue, RecA intein inh)
Cc1ccc(C)c(NC(=O)c2cc3ccccc3o2)c1	none
CSc1ccccc1C(=O)Nc1nc(-c2ccc(F)cc2)cs1	none (no result: BJeLR viability, PrPC TRFRET, PrP UTR inh, PfHsp40 rescue, RecA intein inh)
Cc1cc(C)c(S(=O)(=O)Nc2cc(SCC(=O)O)c(O)c3ccccc23)cc1C	RecA intein inh 96.9 (no result: PrPC TRFRET, PrP UTR inh, PfHsp40 rescue) | GFP chromo cs 0.869
COc1cc(/C=C2/SC(=S)N(Cc3ccccc3)C2=O)ccc1OCC(=O)O	RecA intein inh 37 | GFP chromo cs 33
O=C(CN1C(=O)/C(=C2\SC(=S)N(CCS(=O)(=O)O)C2=O)c2ccccc21)Nc1cccc(Br)c1	RecA intein inh 46 | GFP chromo cs 25
CC(=O)n1cc(N(C(=O)CCl)c2ccc(Cl)cc2)c2ccccc21	BJeLR viability 107.5, RecA intein inh 58.7 (no result: PrPC TRFRET, PrP UTR inh, PfHsp40 rescue) | GFP chromo cs 1.28
CC1=NNC(=O)C1CCC(=O)N/N=C/c1ccc(C)cc1 (stereo unspecified)	none (no result: PrP UTR inh, PfHsp40 rescue)
COc1cc(C(c2c(C)[nH][nH]c2=O)c2c(C)[nH][nH]c2=O)cc(OC)c1OC	RecA intein inh 96 | GFP chromo cs 0.51
COc1ccc(C2NC(=O)NC3=C2CCc2ccccc23)cc1 (stereo unspecified)	RecA intein inh 46.6 (no result: PrPC TRFRET) | GFP chromo cs 32.7
COc1ccc(NC(=O)CN2CCN(Cc3nc4ccccc4n3Cc3ccccc3)CC2)c(OC)c1	none (no result: BJeLR viability, PrPC TRFRET, PrP UTR inh, PfHsp40 rescue, RecA intein inh)
O=C(OCn1ncc(Cl)c(Cl)c1=O)c1ccccc1Cl	RecA intein inh 89 | GFP chromo cs 5.2
COc1ccc(-c2cnc(SCCNC(=O)c3cccc(Br)c3)[nH]2)cc1	none (no result: BJeLR viability, PrPC TRFRET, PrP UTR inh, PfHsp40 rescue, RecA intein inh)
O=S(=O)(/C=C/c1ccccc1)NCCn1ccn2nc(-c3ccco3)cc12	none (no result: BJeLR viability, PrPC TRFRET, PrP UTR inh, PfHsp40 rescue, RecA intein inh)

Bioassay records as filed in PubChem.
